Several values for one entry are separate records, joined by “and”; a condition that tells them apart may be missing. Identical values can stand only once. Results filed as inconclusive are left out. Activity calls are given as the source filed them. Calls come from the whole dose curve.
Experiment: qHTS Assay for Lipid Storage Modulators (AID 1519); for activity change, negative = inhibition: % is set by controls: 0 for no effect and ±100 for the full control effect
Details: Drosophila S3 cells, BODIPY lipid droplet/cell ratio, laser cytometry, cells loaded with oleic acid
Excerpt: NIH Molecular Libraries Probe Production Centers Network [MLPCN]
NIH Chemical Genomics Center [NCGC]
Assay Submitter (PI): Beller, Mathias; Max-Planck-Institut fur Biophysikalische Chemie
NCGC Assay Overview: Storing lipids as a reservoir for energy or the anabolism of elementary metabolites is a common feature of probably all cells and is conserved from bacteria to humans. The universal cellular lipid storage organelle is the so-called lipid storage droplet (LD). Although ubiquitous, LDs share a simple structure composed of a hydrophobic core that harbors the storage lipids, which is shielded by a droplet-specific phospholipid monolayer to which proteins are attached. The current model of LD biogenesis involves an incorporation of the lipid core into the membrane leaflets of the endoplasmic reticulum (ER) followed by a subsequent budding-like maturation of a LD, which ultimately pinches off. Once released, LD volume can increase by localized lipogenesis or fusion of existing droplets. Storage lipids are re-mobilized enzymatically by lipase activity. Lipase regulation in the adipocyte is heavily studied and involves multiple components including catecholamine signaling, the LD-associated proteins Perilipin and comparative gene identification-58 (CGI-58) and at least two lipases named hormone sensitive lipase (HSL) and adipocyte triglyceride lipase (ATGL). LD regulation outside of the adipocyte is poorly understood and only few components are known. However, there is an urgent need to learn more about ectopic fat depots as mislocalized storage of lipids, for example in the liver or muscle, is an eminent health problem associated with insulin resistance or the metabolic syndrome. We developed a laser-scanning cytometer assay to enable 1,536-well screening and combined the results of the small molecules screen with an RNAi database based on lipid storage.
NCGC Assay Protocol Summary:
We dispensed 4 uL of cells at 1.25 x 10^6 cells/mL into LoBase Aurora COC 1,536-well plates (black walled, clear bottom) with a bottle-valve solenoid-based dispenser (Aurora) to obtain 5,000 cells/well. Triacsin C (Sigma-Aldrich T-4540), an inhibitor of long-chain fatty acyl CoA synthetase that blocks synthesis of triglycerides, was used as a positive control for lipid under-storage. A total of 23 nL of compound solution of different concentrations were transferred to the assay plates using a Kalypsys pin tool equipped with a 1,536-pin array containing 10-nL slotted pins (FP1S10, 0.457-mm diameter, 50.8 mm long; V&P Scientific). One microliter of oleic acid (400 uM) was added, and the plate was lidded with stainless steel rubber gasket lined lids containing pinholes. […] Fluorescence was detected by excitation of the fluorophores with a 488-nm laser on an Acumen Explorer (TTP Lab Tech). The total intensity in channel 1 (500-530 nm) reflected lipid droplet accumulation. […] The ratio of the total intensity in PMT channel 1 over total intensity of channel 3 was also calculated. Percent activity was computed relative to an internal control (100% inhibited lipid droplet deposition due to the presence of 20 uM Triacsin C), which was added to 32 wells/plate.

[1] = measured here: cell count channel max response
[2] = measured here: lipid channel max response

## CCN(CC)C(=S)SSC(=S)N(CC)CC
At 25.7 µM (top of the series)
  activity change, negative = inhibition: -3.33% (inactive)
[1]
  max response: -15.7%
[2]
  max response: -17%

## NC(=NCc1ccccc1)NC(=O)c1nc(Cl)c(N)nc1N
At 25.7 µM (top of the series)
  activity change, negative = inhibition: 0.817% (inactive)
At 57.5 µM (top of the series)
  activity change, negative = inhibition: 2.33% (inactive)
[1]
  max response: -4.7% and 21.8%
[2]
  max response: -4.9% and 26.9%

## NS(=O)(=O)c1cc(C(=O)O)c(NCc2ccco2)cc1Cl
At 25.7 µM (top of the series)
  activity change, negative = inhibition: 1.95% (inactive)
[1]
  max response: -6.97%
[2]
  max response: -4.2%

## Cc1nc2n(c(=O)c1CCN1CCC(c3noc4cc(F)ccc34)CC1)CCCC2
At 25.7 µM (top of the series)
  activity change, negative = inhibition: -3.92% (inactive)
At 57.5 µM (top of the series)
  activity change, negative = inhibition: 0.755% (inactive)
[1]
  max response: -8.38% and -35%
[2]
  max response: -11.2% and -35%

## Cc1cc2cc3c(C)cc(=O)oc3c(C)c2o1
At 25.7 µM (top of the series)
  activity change, negative = inhibition: -0.305% (inactive)
[1]
  max response: -4.86%
[2]
  max response: -6.06%

## CC(=O)Nc1ccc(O)cc1
At 25.7 µM (top of the series)
  activity change, negative = inhibition: -2.03% (inactive)
At 57.5 µM (top of the series)
  activity change, negative = inhibition: -1.72% (inactive) and 6.64% (inactive)
[1]
  max response: -12.5% and -9.7% and 2.35%
[2]
  max response: -12.8% and -10.2% and 7.7%

## Nc1cc(C(Cl)=C(Cl)Cl)c(S(N)(=O)=O)cc1S(N)(=O)=O
At 25.7 µM (top of the series)
  activity change, negative = inhibition: -3.67% (inactive)
At 57.5 µM (top of the series)
  activity change, negative = inhibition: 2.69% (inactive)
[1]
  max response: 6.94% and 7.19%
[2]
  max response: 2.6% and 13.2%

## O=C(c1ccccc1)c1ccc2n1CCC2C(=O)O (stereo not drawn)
At 57.5 µM (top of the series)
  activity change, negative = inhibition: 6.17% (inactive)
[1]
  max response: 4.19%
[2]
  max response: 13.3%

## CN(C)CCCC1(c2ccc(F)cc2)OCc2cc(C#N)ccc21 (stereo not drawn)
At 57.5 µM (top of the series)
  activity change, negative = inhibition: 0.497% (inactive)
[1]
  max response: -10.6%
[2]
  max response: -12.9%

## Cc1ncc([N+](=O)[O-])n1CC(C)O (stereo not drawn)
At 57.5 µM (top of the series)
  activity change, negative = inhibition: 2.12% (inactive)
[1]
  max response: 10.3%
[2]
  max response: 12.9%

## Cc1cccc(C#Cc2ccccc2)n1
At 57.5 µM (top of the series)
  activity change, negative = inhibition: 0.257% (inactive)
[1]
  max response: -2.56%
[2]
  max response: -2.47%

## S=c1nc[nH]c2nc[nH]c12
At 57.5 µM (top of the series)
  activity change, negative = inhibition: 2.17% (inactive)
[1]
  max response: 9.84%
[2]
  max response: 14.8%

## CS(=O)(=O)OCCCCOS(C)(=O)=O
At 57.5 µM (top of the series)
  activity change, negative = inhibition: 1.02% (inactive)
[1]
  max response: 2.98%
[2]
  max response: 11.4%

From PubChem BioAssay (NCATS)
